This is part of a sample that, as a whole, favours compounds with a hit. Of some 79,000 tested, about 15% had one in any assay. Values without a mark were called inactive. Activity calls are given as the source filed them. Cut-off read from the data, not from the text of the source: active = growth inhibition above about 70%; inactive = the rest.
How the values were obtained:
[1] = NCI Yeast Anticancer Drug Screen. Data for the rad52 strain (AID 147);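 note: 0% = growth of vehicle-treated control cultures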; details: S. cerevisiae rad52 mutant growth inhibition, active compounds read high
In short: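 Inhibition of yeast growth, referenced to vehicle controls, was the measured output for a strain with defective DNA damage repair.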

[2] = NCI Yeast Anticancer Drug Screen. Data for the wt1 strain (AID 149);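 note: 0% = growth of vehicle-treated wt1 cultures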; details: S. cerevisiae wt1 strain (SPY 50644) growth inhibition, active compounds read high
In short: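 Vehicle-normalised growth inhibition; strain wt1; compound exposure.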

[3] = NCI Yeast Anticancer Drug Screen. Data for the rad50EPP+ strain (AID 151);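 note: 0% = growth of vehicle-treated control cultures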; details: S. cerevisiae rad50 mutant strain, active compounds read high
In short: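 Genetically defined yeast (rad50EPP+, DNA damage repair alteration) is grown with compound, and inhibition of growth is expressed relative to vehicle-treated controls.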

[4] = NCI Yeast Anticancer Drug Screen. Data for the mgt1 strain (AID 153); details: S. cerevisiae mgt1 mutant growth inhibition, active compounds read high
In short: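 In the mgt1 strain, test compounds were added and growth inhibition was determined relative to vehicle-treated controls.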

[5] = NCI Yeast Anticancer Drug Screen. Data for the rad50 strain (AID 155);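 note: 0% = growth of vehicle-only cultures of the same strain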; details: S. cerevisiae rad50 strain growth inhibition, active compounds read high
In short: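 A DNA repair-deficient yeast mutant serves as the test organism; compound-induced growth inhibition is calculated against vehicle-treated cells.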

[6] = NCI Yeast Anticancer Drug Screen. Data for the mec2-1 strain (AID 157); details: S. cerevisiae mec2-1 strain, active compounds read high
In short: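 Each compound was tested on mec2-1 yeast, a strain altered in DNA damage repair or cell cycle control. Growth inhibition is reported relative to vehicle.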

[7] = NCI Yeast Anticancer Drug Screen. Data for the rad14 strain (AID 159);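 note: 0% = growth of vehicle-treated control cultures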; details: S. cerevisiae rad14 strain growth inhibition, active compounds read high
In short: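 Vehicle-treated cultures served as the baseline for growth inhibition of a DNA repair-mutant yeast strain exposed to each compound.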

[8] = NCI Yeast Anticancer Drug Screen. Data for the sgs1 mgt1 strain (AID 161);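 note: 0% = growth of cultures given vehicle only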; details: S. cerevisiae sgs1 mgt1 strain, active compounds read high
In short: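 Mutant yeast exposed to compound; growth scored against vehicle-only wells.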

[9] = NCI Yeast Anticancer Drug Screen. Data for the CLN2oe strain (AID 163);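 note: 0% = growth of vehicle-only control cultures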; details: S. cerevisiae CLN2oe strain, active compounds read high
In short: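 First, the altered yeast strain was treated with each compound; second, its growth was measured; finally, inhibition was derived by comparison with vehicle controls.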

[10] = NCI Yeast Anticancer Drug Screen. Data for the cln2 rad14 strain (AID 165);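 note: 0% = growth equal to vehicle treated cultures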; details: S. cerevisiae cln2 rad14 strain, active compounds read high
In short: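 Test compounds were added to cln2 rad14 yeast cultures; inhibition of growth was then determined by comparison with vehicle treatment.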

[11] = NCI Yeast Anticancer Drug Screen. Data for the bub3 strain (AID 167); details: S. cerevisiae bub3 mutant strain, active compounds read high
In short: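 Inhibition values come from growth of compound-treated mutant yeast normalised to vehicle-treated controls.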

[12] = NCI Yeast Anticancer Drug Screen. Data for the wt2 strain (AID 169);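 note: 0% = growth of vehicle-treated yeast cultures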; details: S. cerevisiae wt2 strain growth inhibition, active compounds read high
In short: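 The panel's yeast strains carry defined changes in DNA repair or cell cycle genes. Each strain is grown with compound, and growth loss is scored relative to vehicle.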

[13] = NCI Yeast Anticancer Drug Screen. Data for the mlh1 strain (AID 171);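 note: 0% = growth of vehicle-treated control cultures of the same strain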; details: S. cerevisiae mlh1 strain growth inhibition, active compounds read high
In short: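 Inhibition values reflect reduced yeast growth in the presence of compound, referenced to vehicle controls, using a strain chosen for its alteration in DNA repair or cell cycle control.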

[14] = NCI Yeast Anticancer Drug Screen. Data for the sgs1 strain (AID 173);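 note: 0% = growth of vehicle-only control cultures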; details: S. cerevisiae sgs1 mutant, active compounds read high
In short: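 Vehicle-treated cultures served as reference for growth inhibition of a yeast strain altered in DNA damage repair or cell cycle control after compound exposure.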

[15] = NCI Yeast Anticancer Drug Screen. Data for the mlh1 rad18 strain (AID 175); details: S. cerevisiae mlh1 rad18 strain growth inhibition, active compounds read high
In short: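 Inhibition values reflect reduced growth of mutant yeast versus vehicle-treated controls following compound exposure; the mutations affect DNA damage repair.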

[16] = NCI Yeast Anticancer Drug Screen. Data for the rad18 strain (AID 177); details: S. cerevisiae rad18 mutant growth inhibition, active compounds read high
In short: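 Steps: expose repair-mutant yeast to compound; measure growth; express as inhibition relative to vehicle control.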

[17] = at 5.0 µM (retest, dose inferred, filed as 0.5)
[18] = at 50.0 µM (retest, dose inferred, filed as 5.0)

`CCC(=O)Oc1c(Cl)cc(Cl)c2ccccc12` gave a growth inhibition ([1]; at 1.2 µM) of -2%, a growth inhibition ([1]; at 3.7 µM) of -2% and a growth inhibition ([1]; at 11.0 µM) of -1%. It also gave a growth inhibition ([1]; at 33.0 µM) of 4%, a growth inhibition ([1]; at 100.0 µM) of 54% and a growth inhibition ([2]; at 1.2 µM) of -4%. For the same compound, the growth inhibition ([2]; at 3.7 µM) was -4%, the growth inhibition ([2]; at 11.0 µM) was -4% and the growth inhibition ([2]; at 33.0 µM) was -6%. The growth inhibition ([2]; at 100.0 µM) was 13%, the growth inhibition ([3]; at 1.2 µM) was -2% and the growth inhibition ([3]; at 3.7 µM) was 4%. It also gave a growth inhibition ([3]; at 11.0 µM) of 10%, a growth inhibition ([3]; at 33.0 µM) of 15% and a growth inhibition ([3]; at 100.0 µM) of 49%. The growth inhibition ([4]; at 1.2 µM) was -8%, the growth inhibition ([4]; at 3.7 µM) was -10% and the growth inhibition ([4]; at 11.0 µM) was -2%. It also gave a growth inhibition ([4]; at 33.0 µM) of 3%, a growth inhibition ([4]; at 100.0 µM) of 28% and a growth inhibition ([5]; at 1.2 µM) of -5%. The growth inhibition ([5]; at 3.7 µM) was -4%, the growth inhibition [5, 17] was 8% and the growth inhibition ([5]; at 11.0 µM) was -1%. It also gave a growth inhibition ([5]; at 33.0 µM) of 5%, a growth inhibition [5, 18] of -53% and a growth inhibition ([5]; at 50.0 µM) of 20.1%. It also gave a growth inhibition ([5]; at 100.0 µM) of 35%, a growth inhibition ([6]; at 1.2 µM) of -2% and a growth inhibition ([6]; at 3.7 µM) of -2%. It also gave a growth inhibition [6, 17] of -9%, a growth inhibition ([6]; at 11.0 µM) of -2% and a growth inhibition ([6]; at 33.0 µM) of 0%. It also gave a growth inhibition [6, 18] of -1%, a growth inhibition ([6]; at 50.0 µM) of -8.5% and a growth inhibition ([6]; at 100.0 µM) of 32%. The growth inhibition ([7]; at 1.2 µM) was -7%, the growth inhibition ([7]; at 3.7 µM) was -4% and the growth inhibition ([7]; at 11.0 µM) was 0%. For the same compound, the growth inhibition ([7]; at 33.0 µM) was 9%, the growth inhibition ([7]; at 100.0 µM) was 39% and the growth inhibition [8, 17] was -9%. It also gave a growth inhibition [8, 18] of 49%, a growth inhibition ([8]; at 50.0 µM) of 32% and a growth inhibition ([9]; at 1.2 µM) of -5%. The growth inhibition ([9]; at 3.7 µM) was -2%, the growth inhibition ([9]; at 11.0 µM) was -7% and the growth inhibition ([9]; at 33.0 µM) was -6%. For the same compound, the growth inhibition ([9]; at 100.0 µM) was 22%, the growth inhibition [10, 17] was -16% and the growth inhibition [10, 18] was 18%. The growth inhibition ([10]; at 50.0 µM) was 15.2%, the growth inhibition ([11]; at 1.2 µM) was -4% and the growth inhibition ([11]; at 3.7 µM) was -6%. It also gave a growth inhibition [11, 17] of 2%, a growth inhibition ([11]; at 11.0 µM) of -9% and a growth inhibition ([11]; at 33.0 µM) of -12%. It also gave a growth inhibition [11, 18] of -5%, a growth inhibition ([11]; at 50.0 µM) of 12.1% and a growth inhibition ([11]; at 100.0 µM) of 3%. For the same compound, the growth inhibition ([12]; at 1.2 µM) was -4%, the growth inhibition ([12]; at 3.7 µM) was -5% and the growth inhibition ([12]; at 11.0 µM) was -5%. The growth inhibition ([12]; at 33.0 µM) was -5%, the growth inhibition ([12]; at 100.0 µM) was 20% and the growth inhibition ([13]; at 1.2 µM) was -2%. It also gave a growth inhibition ([13]; at 3.7 µM) of -2%, a growth inhibition ([13]; at 11.0 µM) of 0% and a growth inhibition ([13]; at 33.0 µM) of 10%. For the same compound, the growth inhibition ([13]; at 100.0 µM) was 38%, the growth inhibition ([14]; at 1.2 µM) was -4% and the growth inhibition ([14]; at 3.7 µM) was -3%. It also gave a growth inhibition ([14]; at 11.0 µM) of 2%, a growth inhibition ([14]; at 33.0 µM) of 9% and a growth inhibition ([14]; at 100.0 µM) of 43%. The growth inhibition [15, 17] was -10%, the growth inhibition [15, 18] was 77% (active) and the growth inhibition ([15]; at 50.0 µM) was 10.9%. For the same compound, the growth inhibition ([16]; at 1.2 µM) was -3%, the growth inhibition ([16]; at 3.7 µM) was 1% and the growth inhibition ([16]; at 11.0 µM) was 1%. The growth inhibition ([16]; at 33.0 µM) was 5% and the growth inhibition ([16]; at 100.0 µM) was 73% (active).

`Cc1c(C2=C(Br)C(=O)N(C)C2=O)c(=O)n(C)c(=O)n1C` showed a growth inhibition ([1]; at 1.2 µM) of 11%, a growth inhibition ([1]; at 3.7 µM) of 26% and a growth inhibition ([1]; at 11.0 µM) of 51%. The growth inhibition ([1]; at 33.0 µM) was 67%, the growth inhibition ([1]; at 100.0 µM) was 87% (active) and the growth inhibition ([2]; at 1.2 µM) was 4%. It also gave a growth inhibition ([2]; at 3.7 µM) of 13%, a growth inhibition ([2]; at 11.0 µM) of 23% and a growth inhibition ([2]; at 33.0 µM) of 35%. The growth inhibition ([2]; at 100.0 µM) was 73% (active), the growth inhibition ([3]; at 1.2 µM) was 0% and the growth inhibition ([3]; at 3.7 µM) was -2%. For the same compound, the growth inhibition ([3]; at 11.0 µM) was -2%, the growth inhibition ([3]; at 33.0 µM) was 1% and the growth inhibition ([3]; at 100.0 µM) was 3%. For the same compound, the growth inhibition ([4]; at 1.2 µM) was -1%, the growth inhibition ([4]; at 3.7 µM) was 0% and the growth inhibition ([4]; at 11.0 µM) was 8%. For the same compound, the growth inhibition ([4]; at 33.0 µM) was 23%, the growth inhibition ([4]; at 100.0 µM) was 91% (active) and the growth inhibition ([5]; at 1.2 µM) was 6%. The growth inhibition ([5]; at 3.7 µM) was 15%, the growth inhibition [5, 17] was 10% and the growth inhibition ([5]; at 11.0 µM) was 46%. For the same compound, the growth inhibition ([5]; at 33.0 µM) was 78% (active), the growth inhibition [5, 18] was 55% and the growth inhibition ([5]; at 50.0 µM) was 81.9% (active). The growth inhibition ([5]; at 100.0 µM) was 91% (active), the growth inhibition ([6]; at 1.2 µM) was 7% and the growth inhibition ([6]; at 3.7 µM) was 15%.
